Experimental data published in PMC4336329 (PLoS ONE, 2015).
Hit rate of the full screen: of about 310,000 compounds, about 2,200 (0.71%) showed an effect of 50% or more. The effect is printed as a negative number. The list comes from a sample in which strong results are over-represented; it also holds similar structures and randomly drawn compounds.

Each molecule was assayed against human ether-à-go-go-related gene (hERG) potassium channel (human, UniProt Q12809) (assay: primary screen, population patch clamp on CHO cells stably expressing hERG; higher = less effect of the substance).
Sequence of human ether-à-go-go-related gene (hERG) potassium channel (Q12809 whole entry, looked up): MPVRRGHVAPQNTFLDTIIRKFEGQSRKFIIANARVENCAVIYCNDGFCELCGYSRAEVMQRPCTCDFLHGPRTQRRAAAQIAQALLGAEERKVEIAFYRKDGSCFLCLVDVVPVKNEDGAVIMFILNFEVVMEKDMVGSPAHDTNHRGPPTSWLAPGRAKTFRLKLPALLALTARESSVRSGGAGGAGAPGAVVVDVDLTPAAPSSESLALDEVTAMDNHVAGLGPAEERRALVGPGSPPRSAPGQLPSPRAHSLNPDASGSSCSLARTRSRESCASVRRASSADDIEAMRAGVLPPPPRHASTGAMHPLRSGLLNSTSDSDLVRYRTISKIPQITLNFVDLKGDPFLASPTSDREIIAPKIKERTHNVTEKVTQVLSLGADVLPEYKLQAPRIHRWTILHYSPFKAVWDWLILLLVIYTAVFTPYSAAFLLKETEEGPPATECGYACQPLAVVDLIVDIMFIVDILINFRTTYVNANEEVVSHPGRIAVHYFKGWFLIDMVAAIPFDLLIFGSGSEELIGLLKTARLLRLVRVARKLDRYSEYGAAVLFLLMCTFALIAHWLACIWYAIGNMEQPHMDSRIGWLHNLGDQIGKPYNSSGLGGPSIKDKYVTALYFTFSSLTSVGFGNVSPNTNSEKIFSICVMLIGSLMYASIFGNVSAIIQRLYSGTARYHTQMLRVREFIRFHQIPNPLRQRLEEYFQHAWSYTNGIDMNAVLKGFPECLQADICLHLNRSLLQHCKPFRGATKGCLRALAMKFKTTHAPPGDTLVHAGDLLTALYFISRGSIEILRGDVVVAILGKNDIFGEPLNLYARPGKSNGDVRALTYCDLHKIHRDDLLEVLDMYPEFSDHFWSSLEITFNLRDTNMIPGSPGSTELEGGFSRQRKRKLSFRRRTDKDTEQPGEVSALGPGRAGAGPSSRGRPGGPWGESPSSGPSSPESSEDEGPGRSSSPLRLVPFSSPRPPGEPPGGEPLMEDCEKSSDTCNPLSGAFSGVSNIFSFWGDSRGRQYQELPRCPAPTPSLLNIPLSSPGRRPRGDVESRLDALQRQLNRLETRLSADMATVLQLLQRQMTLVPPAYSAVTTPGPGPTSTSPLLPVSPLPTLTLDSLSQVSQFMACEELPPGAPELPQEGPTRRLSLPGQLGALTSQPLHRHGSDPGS

Structure (SMILES) | hERG current change (%, negative = inhibition) at 1uM [%]
O=C(c1ccco1)N1CCN(Cc2nnc(-c3cccc(Br)c3)o2)CC1 | -51.6
CN1/C(=C\C(=O)c2ccco2)C(C)(C)c2ccccc21 | 4.59
O=C(NCc1ccncc1)/C(=C/c1cccc([N+](=O)[O-])c1)NC(=O)c1ccccc1 | -31.2
O=C(Nc1ccccc1N1CCN(C(=O)c2ccccc2)CC1)c1ccc(Cl)cc1 | -7.21
Cc1cc(Cl)ccc1NC(=O)CN1CCN(C(=O)c2ccco2)CC1 | -57.1
CN(C)c1ccc(/C=N/NC(=O)c2ccn(C)n2)cc1 | 9.92
Cc1cc(C)nc(N2CCC(CNC(=O)CCc3ccccc3)CC2)n1 | 20.4
Cc1cccc(CSc2ccc3nnc(-c4cccs4)n3n2)c1 | 5.73
CCOc1ccccc1NC(=O)CSc1nnc(-c2ccco2)o1 | 8.2
O=C(CN1CCN(C(=O)c2cccs2)CC1)Nc1ccc(Br)cc1 | -68.2
COc1ccc(/C=C(\NC(=O)c2ccc([N+](=O)[O-])cc2)C(=O)NCCCn2ccnc2)cc1 | -14.4
CN(C)c1cc(NC(=O)CNC(C)(C)C)c2ccccc2n1.O=C(O)C(=O)O | 2.05
COc1ccc(NC(=O)CN2CCN(S(=O)(=O)N(C)C)CC2)cc1 | 13.9
O=C(O)c1cccc(N/N=C(\N=Nc2ccccc2)c2ccccc2)c1 | 16.7
CC(=O)c1cc(C(=O)N2CCCC(CCC(=O)N(C)CCc3ccccn3)C2)cs1 (stereo not shown) | 9.12
CC(=O)Nc1ccc2c(c1)nc(CCN1CCC(C)CC1)n2C | 12.4
COCCNCCCOc1ccc(Br)cc1Cl.O=C(O)C(=O)O | 0.786
O=C(CCN1CCN(c2ccc(Cl)cc2)CC1)Nc1ccccc1F | 5.25
Cn1c(=O)n(C)c2cc(NC(=O)CSc3nnc(-c4ccccc4O)n3-c3ccccc3)ccc21 | 6.95
CCOC(=O)c1ccc2c(c1)n(CCCS(=O)(=O)[O-])c(/C=C/c1ccc(Cl)cc1)[n+]2CC | -7.29
COc1cc(OC)cc(C(=O)N2CCC(C(=O)Nc3ccc4c(c3)OCCO4)CC2)c1 | 12.5
CCOc1cccc(/C=N/N2C(C)CCCC2C)c1O (stereo not shown) | 2.07
CC(C)Cn1c(N2CCN(C(=O)c3cccs3)CC2)nc2ccccc21 | -74.7
COc1ccccc1-n1c(-c2ccccc2)c[n+]2c1CCc1ccccc1-2.[Br-] | -34.7
COc1ccc(-c2cc(-c3cccs3)c(C#N)c(SCC(=O)NCc3ccccc3OC)n2)cc1 | -3.19
COCCCn1c(C(=O)N2CCOCC2)cc2c(=O)n3ccccc3nc21 | 3.13
Cc1ccc(N2C(=O)C3CC(c4ccccc4)=C4C5C=CC(C6C(=O)N(c7ccc(C)cc7C)C(=O)C56)C4C3C2=O)c(C)c1 (stereo not shown) | 3.95
CCOC(=O)N1CCN(C(=O)Cn2cc3c(n2)CCCC3)CC1 | -51.2

Structure (SMILES) | hERG current change (%, negative = inhibition) at 1uM [%]
CCOc1ccc(CN2CCN(CC3CC3)CC2CCO)cc1 (stereo not shown) | -20.7
Cc1ccc(OCCCCN2CCC(C)CC2)cc1.O=C(O)C(=O)O | -0.565
CCC1C(=O)C(C)(C)C(=O)OC1c1ccc([N+](=O)[O-])cc1 (stereo not shown) | 9.82
COc1ccc(S(=O)(=O)N2CCC(N3CCN(Cc4ccccc4)CC3)CC2)cc1.O=C(O)C(=O)O | -14.4
COc1ccc(CN2C=C3C(=O)C(C)(OC(=O)C4CCCC4)C(=O)C=C3C=C2c2ccsc2)cc1 (stereo not shown) | -2.57
CCOCCCNS(=O)(=O)c1ccc2c(c1)oc(=O)n2CC(=O)OCC | 10.3
COC(=O)c1cc(S(=O)(=O)NCC2CCN(Cc3ccc(F)cc3)CC2)c[nH]1 | 7.24
Cc1ccc(CN2CCN(Cc3cccn3-c3ccccn3)CC2CCO)o1 (stereo not shown) | -59.5
COc1ccc(CC2(CO)CCN(C(=O)NCc3ccccc3)CC2)cc1 | 10.4
COCCNC(=O)c1ccccc1NC(=O)c1ccccc1N(C)S(=O)(=O)c1ccc(C)cc1 | 8.36
CC1Cc2cc(/C(O)=C3\C(=O)C(=O)N(Cc4ccncc4)C3c3ccccc3F)ccc2O1 (stereo not shown) | 17.9
CS(=O)(=O)N(CC(=O)N1CCN(Cc2ccccc2)CC1)c1cccc([N+](=O)[O-])c1 | -73.1
CC1CN(C)C(C)CC1OC(=O)C(c1ccccc1)c1ccccc1 (stereo not shown) | -68.3
O=C(c1ccco1)N1CCN(c2cccc(Cl)c2)CC1 | 9.98
COCCN(CC1CCCN(C2Cc3ccccc3C2)C1)C(=O)CCC(C)=O (stereo not shown) | 7.77
CC(C)(C)OC(=O)N/N=C\c1ccc(OC(=O)c2cccs2)cc1 | 9.49
O=C(NCCCN1CCN(c2ccccc2F)CC1)Nc1ccccc1[N+](=O)[O-] | -51.1
CCNc1nc(SCC(=O)OC)nc(N(C)C)n1 | -1.18
COc1ccc(NC(=S)N(CCCN2CCC(C)CC2)Cc2cccs2)cc1 | -47.5
COc1ccc2c(c1)C=C(C(=O)OCc1cccnc1)CO2 | 10.4
CCOC(=O)C(C(=O)OCC)C(Nc1cccc(Br)c1)c1ccccc1 (stereo not shown) | 14.1
Cc1cccc(CCNCc2cc3ccc(C)cc3[nH]c2=O)c1 | -54.6
CCOC(=O)c1nc2cc3n(c(C)c-2c1C)C(C)C(C)=C3C.Cl (stereo not shown) | -13.9
O=c1c2cc(NC(=S)NCCCN3CCC(Cc4ccccc4)CC3)ccc2nc2n1CCCCC2 | -57.1
Cc1ccc(S(=O)(=O)N(CC(O)CN2CCCCC2)c2ccccc2)cc1.Cl (stereo not shown) | -60.5
O=C(N/N=C/c1cc2c(cc1[N+](=O)[O-])OCO2)c1ccccn1 | 10.1
CCCN1C(=O)/C(=C/C=C2\N(CC)c3ccccc3C2(C)C)SC1=S | 5.72
